# Results: ChEMBL document CHEMBL3988442, “University of Dundee, Small-Polar-MMV Screening Library” (2021)
# Out of some 38,000 compounds screened, about 1,200 (3.2%) showed an effect of 50% or more. The median lay at about -58%. What follows is part of a selection rich in strong results, with near analogues and random picks from the rest.
# Test system: Plasmodium falciparum
# Experiment: Calibr Malaria Delayed Death Assay SOP
# Assay type: functional, organism-based
# Parameters: scale not given: in the data most compounds retested in dose-response had high values
# Conditions: concentration 4.99e-06 (unit not given; other assays of the set use mol/L)
row,SMILES,Percent Effect [%]
1,Cc1[nH]c2ccccc2c1-c1ccnc(N[C@@H](CO)C(C)C)n1,-14.55
2,Cc1nc(C)n(CC2CCCN2CCCc2nc3ccccc3o2)n1 (stereo not given),-41.56
3,Cc1ncsc1-c1nnc(C2CCN(Cc3ccc(Cl)cc3)CC2)o1,-44.81
4,COc1cccc(CNCc2c(C)nc3sc(C)cn23)c1OC,20.21
5,Cc1noc(Cl)c1CCC(=O)N1CCN(CC(C)(C)O)CC1,-36.25
6,O=C(O)C(F)(F)F.O=C(O)C(F)(F)F.O=C(O)CN1CCC(F)(F)C2(CCN(c3ccccc3)C2)C1 (stereo not given),66.58
7,Cc1n[nH]cc1C(=O)NCc1cccnc1N1CCc2ccccc2C1,75.05
8,CC(=O)c1c(O)n(C)c2ccccc12,-129.1
9,Cc1ccccc1SCC(=O)NC1CCC(O)CC1 (stereo not given),-39.35
10,CC[C@H](C)[C@H](NC(=O)c1cccc(-n2cnnn2)c1)C(=O)OC,-118.3
11,CN1C(=O)CC[C@]12CC[C@@H](NC(=O)NCc1cccnc1)CC2.O=C(O)C(F)(F)F,-78.37
12,COc1cccc(CSc2nnc(C)n2CC(N)=O)c1,-57.97
13,OCCN1CCC(CNCc2cn(-c3ccccc3)nn2)CC1,-75.43
14,CN1CCC(N(C)C[C@H]2CC[C@@H](Cc3cccc(CO)c3)O2)CC1,-136
15,Cc1noc(C(C)C)c1C(=O)NCCCOC(C)C,-142.4
16,O=C(NCCC(O)c1ccoc1)Nc1cccs1 (stereo not given),-113.5
17,c1nc(N2CCc3[nH]cnc3C2)c2cc[nH]c2n1,-49.27
18,Cc1ccc(OCCNC(=O)C2CCOCC2)c(C)c1,-53.04
19,CCN(C)S(=O)(=O)NCC1(c2cccc(Br)c2)CC1,-108.3
20,Cc1nc(C)c(C(=O)N2CCN(CCOc3ccccc3C)CC2)o1,-41.56
21,O=C(O)C(F)(F)F.O=C(c1cccc(F)c1)N1CCC2(CC1)CN(c1ccccn1)CCO2,-103.6
22,COc1ncccc1C(Cc1ccsc1)NC(=O)Cn1cccnc1=O (stereo not given),-43.2
23,COc1ccc(CNC(C)c2ccccc2Cl)c(OC)c1OC.Cl (stereo not given),74.88
24,CCc1nc(C(=O)N2CCN(C)c3ccccc32)c[nH]1,-108.8
25,COc1ccc(NC(=O)Cn2nc(C)ccc2=O)cc1OC,-36.97

row,SMILES,Percent Effect [%]
1,CCC(c1ccccc1)N1CCN(CCO)CC1 (stereo not given),-35.6
2,Cc1sc2nc(CCN)nc(N3CCC(N4CCCC4)CC3)c2c1C,84.16
3,COCCCN(C)C(=O)c1cccc(Nc2cnccn2)c1,-92.25
4,Cc1ccc2c(c1)N(C(=O)c1c[nH]c(C)cc1=O)CC(C)O2 (stereo not given),-44.94
5,CCN1CCN(c2ccc(F)cc2C(C)NCc2noc(C)n2)CC1 (stereo not given),52.85
6,COc1ccccc1CN(C)C(=O)CN1CC(n2nc(C)cc2C)C1,77.58
7,COc1ccc(CNc2c(N3CCN(C)CC3)c(=O)c2=O)cc1,-162.8
8,CC(C)c1ccc(S(=O)(=O)Cc2nc(N)nc(N(C)C)n2)cc1,-42.62
9,CC(NCCN1CCC(N(C)C)CC1)c1ccc(Cl)s1 (stereo not given),74.67
10,COc1cccc(CCC2CCCN(C(=O)c3ccccn3)C2)c1 (stereo not given),-27.65
11,Cc1cc(C(=O)N(CCN(C)C)Cc2ccc(Cl)cc2)no1,51.61
12,CCN1CCN(S(=O)(=O)c2cc(C)c(C)cc2Br)CC1,25.52
13,CSCC(=O)NC1(c2cccc(Cl)c2)CC1,-138.1
14,Cn1cc(CNC(=O)C2CCCN(Cc3cccc(F)c3)C2)cn1 (stereo not given),-63.48
15,Cc1cc(N2CCOCC2)ccc1NC(C)c1nc(C(C)C)no1 (stereo not given),-4.816
16,O=C(O)C(F)(F)F.c1ccc(NC[C@@H]2CCC[C@@H]3CN(Cc4cccnc4)C[C@@H]32)nc1,75.01
17,CC(C)n1c2ccccc2c2c1cc(C(=O)NC1CC1)n2C(=O)N(C)C,-14.52
18,O=C(CCc1nnc2ccccn2c1=O)NCc1cccnc1,-35.93
19,Cc1cccc(NC(=O)c2cccc(OCc3nnnn3C)c2)n1,80.42
20,CN1CC(c2ccccc2)CC2(CCN(Cc3ncc[nH]3)CC2)C1 (stereo not given),82.67
21,Cc1noc(C)c1CN1C[C@@H]2COC[C@]2(COc2ccc(C#N)cn2)C1,-26.6
22,Cc1cccc2c1OCCC2NCc1c(C)nn(C)c1N(C)C (stereo not given),-2.294
23,CSCC(=O)N1CCOC(c2nc(C(C)(C)C)n[nH]2)C1 (stereo not given),-128.5
24,CC(O)CN1CCN(Cc2cccc(C#N)c2)CC1 (stereo not given),12.6
25,CC(=O)N1CCC(Oc2ccc(Cl)cc2C(=O)N2CCCO2)CC1,-31.72

row,SMILES,Percent Effect [%]
1,CN1C(=O)C2(CCN(c3nccc4occc34)CC2)c2ccccc21,-46.41
2,Cc1cccc(CNCC2COC3(CCCC3)O2)c1C (stereo not given),-41.87
3,CCC1(CC)CC(=O)N(CC(O)c2cc(F)ccc2F)C1=O (stereo not given),-120
4,Fc1ccc(-n2cccn2)c(CN2CCCCC2CCn2ccnc2)c1 (stereo not given),3.883
5,Cc1cccc(-n2cc(CNc3ncnc4c3CCNCC4)cn2)c1,12.81
6,CC(C)CNC(=O)CSC1CCc2ccccc2NC1=O (stereo not given),-170.7
7,Cc1nc(CC2CCCN(Cc3nc(N)c4ccccc4n3)C2)no1 (stereo not given),18.93
8,OCCN1CCN(CC(O)c2cc(Cl)ccc2Cl)CC1 (stereo not given),-5.982
9,CC(C)c1nc(N2CCC(N3CCCCCC3)CC2)c2cnn(C)c2n1,50.67
10,COCC(=O)Nc1ccc2c(c1)C1(CCOCC1)CN2CCF.O=C(O)C(F)(F)F,-73.75
11,CC(C)(C)C(=O)N1C[C@H](c2ccsc2)[C@H]2CN(Cc3cccs3)CC[C@H]21.Cl,27.72
12,O=C(CCc1nnc2ccccn2c1=O)NCc1ccco1,-46.43
13,CCc1ccc(CN2C[C@@H]3OCCN(c4ccnc(N(C)C)n4)[C@@H]3C2)o1.O=C(O)C(F)(F)F,5.976
14,Cn1ncc2c(N[C@@H]3C[C@@H]4CC[C@H]3C4)nc(-c3ccncc3)nc21,-96.32
15,CC1CCCN(C(=O)Nc2ccc(F)c(C(N)=O)c2)C1 (stereo not given),-56.74
16,CC(=O)Nc1ccc(CN(C)Cc2snnc2C)cc1,-153.1
17,O=C1CC(c2ccncc2)c2c(sc3c2CCCC3)N1 (stereo not given),55.71
18,Cn1nc(CN2CCCCC2)c2c1CN(C(=O)c1ccoc1)C2,14.54
19,O=S1(=O)[C@@H](c2ccccc2)[C@H](CO)CN1c1ccccc1,-141.9
20,COc1ccc(Nc2c[nH]c(=O)[nH]c2=O)cc1,-70.96
21,COc1ncnc2c1CCN(Cc1cccs1)CC2.O=C(O)C(F)(F)F,-104.3
22,COc1ccc(CN2CCC(C(N)=O)C2)c(Br)c1OC (stereo not given),-101
23,CC[C@H]1CN2CC[C@H]1C[C@@H]2CNC(=O)Nc1cccc(C#N)c1,-82.85
24,CCc1nc(CN2CCCN(C(=O)c3ccco3)CC2)cs1,-4.304
25,COCCNC(=O)NCc1ccc(OC(C)C)c(F)c1,-81.14

row,SMILES,Percent Effect [%]
1,Cc1ccc2c(c1)C1(CCNCC1)CC2NCCO.Cl.Cl (stereo not given),-29.16
2,Nc1nc2c(c(NC(=O)Nc3ccc(Cl)c(Cl)c3)n1)CCCC2,-65.1
3,Cc1cc2[nH]c(=O)oc2cc1S(=O)(=O)N1CCC(N2CCCC2=O)CC1,-16.02
4,CCCn1nc2c(cc1=O)CN(Cc1nc(-c3ccoc3)no1)CC2,-48.33
5,Cn1cc(CN2CC[C@@H]3[C@H]2CCC(=O)N3c2ccccc2)cn1.O=C(O)C(F)(F)F,-62.18
6,CO[C@H]1CO[C@@]2(CCCN(C(=O)C3CC=CC3)C2)C1,-81.44
7,FC(F)(F)c1cc(-c2cccs2)nc(N2CCN3CCCC3C2)n1 (stereo not given),-49.64
8,COC(=O)C(C)(C)NC(=O)c1cnc(Cc2ccc(F)cc2)s1,74.7
9,Cc1cc(-c2cccc3c2CCNC3)cnc1-n1cnnc1,-23.79
10,O=C(C(CNCc1ccco1)c1ccccc1)N1CCOCC1 (stereo not given),-74.95
11,CC1CN(c2ncccc2C(=O)N[C@@H]2CCCc3ccccc32)CCN1 (stereo not given in full),43.77
12,COc1ccc(F)c(CN2CCCC3(CCN(C(=O)CSC)C3)C2)c1 (stereo not given),-70.9
13,Cc1cc(C2CCCN2CC(=O)N(CCC#N)c2ccccc2F)on1 (stereo not given),-128.3
14,Cc1cccc(NC(=O)C2(n3cnnn3)CCCCC2)n1,-65.2
15,O=C(O)C(F)(F)F.O=C(O)C(F)(F)F.c1csc(CN2CCC3(CC2)CCN(CC2CC2)CC3)n1,31.82
16,CN1CCN(Cc2cccc(C#N)c2)Cc2cccnc21.O=C(O)C(F)(F)F.O=C(O)C(F)(F)F,-79.43
17,CCc1c(-c2ccccc2)nc2c(c(C)c(C)n2CCN(C)C)c1N,66.32
18,Fc1ccc(C2CCCCN2Cc2cc(-c3ccccn3)no2)cc1 (stereo not given),-40.19
19,CC(=O)N1CCC(NCc2cccnc2N(C)Cc2ccccc2)CC1,-58.67
20,CCc1cnc(N)nc1NC(C)c1cnn(C)c1 (stereo not given),-61.87
21,COc1ccc(C(C(=O)O)N(C)CCN2CCCC2)cc1F (stereo not given),-71.16
22,COCC1CCCN(C(=O)c2ccc(N(C)Cc3cnn(C)c3)nc2)C1 (stereo not given),-103.7
23,CCOc1cccc(CNc2ccccc2C(F)(F)F)c1O,-100.4
24,CN(C)CC(C)(C)CN1CCC(c2ccnc(-c3cccc(O)c3)c2)C1 (stereo not given),69.12
25,CCNS(=O)(=O)c1cnccc1N1CCN(CCO)CC1,-122.2
